Experimental data as given in PubChem BioAssay.
Activity calls are given as the source filed them.

What was measured:
[1] = tested on: Plasmodium falciparum Sir2 (PF13_0152, Sir2A); assay: pfSir2 binders on small-molecule microarrays, primary screen, biochemical, small-molecule microarray, 635 nm fluorescence (AID 1098); details: small-molecule microarray binding, fluorescence 635 nm; higher = more signal;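 note: score merges spot fluorescence intensity with its signal-to-noise ratio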
[2] = small-molecule microarray binders of probe aDKK1, primary screen, biochemical, biotinylated probe, 635/667 nm fluorescence (AID 1099); details: higher = more signal;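 note: score merges 667nm spot fluorescence with signal to noise across triplicate slides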
[3] = small-molecule microarray binders of probe aCHRDL2, primary screen, biochemical, biotinylated probe, 635/667 nm fluorescence (AID 1100); details: higher = more signal
[4] = splicing luciferase reporter signal modulators, primary screen, spliceosome inhibition project, cell-based, HEK293, splice +/- reporter (AID 1101); details: luminescence, 24 h, higher = more signal, called active from +8 up or from −8 down;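 note: HEK293 cells carrying a splicing-competent luciferase reporter gene; test concentration not given here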
[5] = target: Fibroblast growth factor 10 (Homo sapiens) (UniProt O15520); assay: FGF10 binders on small-molecule microarrays, primary screen, biochemical, small-molecule microarray, 635 nm fluorescence (AID 1102); details: FGF10 binding, fluorescence 635 nm, higher = more signal
[6] = tested on: glycogen synthase kinase-3 (GSK3A per assay name; protocol says GSK3B); assay: GSK3 binders on small-molecule microarrays, primary screen, biochemical, small-molecule microarray, 635 nm fluorescence, GSK3A (AID 1103); details: small-molecule microarray binding, fluorescence 635 nm; higher = more signal; note: the record names both GSK3A and GSK3B
[7] = target: Epidermal growth factor receptor (Homo sapiens) (UniProt P00533); assay: EGFR binders on small-molecule microarrays, primary screen, biochemical, small-molecule microarray, 635 nm fluorescence (AID 1104); details: EGFR binding, higher = more signal;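 note: score merges 667 nm emission intensity with spot signal to noise over triplicate slides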
[8] = target: Follistatin-related protein 3 (Homo sapiens) (UniProt O95633); assay: FSTL3 binders on small-molecule microarrays, primary screen, biochemical, small-molecule microarray, 635 nm fluorescence (AID 1105); details: FSTL3 binding, higher = more signal;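 note: score merges emission near 667 nm and signal to noise per printed spot across three slides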
[9] = target: Dickkopf-related protein 1 (Homo sapiens) (UniProt O94907); assay: DKK1 binders on small-molecule microarrays, primary screen, biochemical, small-molecule microarray, 635 nm fluorescence scan (AID 1106); details: DKK1 binding, higher = more signal;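 note: score merges emission near 667 nm with signal to noise over three replicate slides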
[10] = tested on: Inhibin beta A chain (activin A); assay: INHBA (activin A) binders on microarrays, primary screen, biochemical, small-molecule microarray, 635 nm fluorescence scan (AID 1107); details: small-molecule microarray binding, higher = more signal;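 note: mouse activin A protein probed at 4.33 µg/mL on printed slides; score merges bound-protein fluorescence near 667 nm with spot signal-to-noise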
[11] = tested on: Human papillomavirus type 1a protein E7 (residues 44-93); assay: HPV1a E7 fragment binders on microarrays, primary screen, biochemical, small-molecule microarray, residues 44-93, 635 nm fluorescence (AID 1108); details: small-molecule microarray binding, fluorescence 635 nm; higher = more signal;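 note: E7 fragment applied at 1 µg/mL in TBST for 1 h at 4 C; score combines spot fluorescence with its signal to noise ratio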
[12] = modulators of HCV replicon luciferase signal, primary screen, HCV replication inhibitor project, Huh7 cells, luciferase reporter (AID 1109); details: 48 h, higher = more signal;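 note: huh7 hepatoma cells harbouring a luciferase neomycin HCV replicon reporter; luciferase luminescence as measure of HCV replicon replication; test concentration not given here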
[13] = target: Left-right determination factor 2 (Homo sapiens) (UniProt O00292); assay: LEFTY2 binders on small-molecule microarrays, primary screen, biochemical, small-molecule microarray, 635 nm fluorescence scan (AID 1110); details: LEFTY2 binding, higher = more signal
[14] = target: Calmodulin-1 (Homo sapiens) (UniProt P0DP23); assay: CALM1 binders on microarrays, EGTA buffer, profiling panel, biochemical, small-molecule microarray, Cy5-labelled CALM1 (AID 1111); details: Cy5-CALM1 binding fluorescence, higher = more signal;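 note: labelled calmodulin applied in Tris saline Tween buffer holding calcium plus EGTA and DTT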
[15] = target: Calmodulin-1 (Homo sapiens) (UniProt P0DP23); assay: calcium-bound CALM1 binders on microarrays, profiling panel, artefact control for SMM control-protein annotation, biochemical, small-molecule microarray, Cy5-labelled CALM1, plus calcium (AID 1112); details: Cy5-CALM1 binding fluorescence, higher = more signal;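 note: score merges spot fluorescence with signal to noise from triplicate slides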
[16] = small-molecule microarray binders of probe aWnt5a, primary screen, biochemical, biotinylated probe, 635/667 nm fluorescence (AID 1113); details: higher = more signal;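 note: score merges 667 nm fluorescence intensity with signal-to-noise per printed feature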
[17] = small-molecule microarray binders of probe aShh, primary screen, biochemical, biotinylated probe, 635/667 nm fluorescence (AID 1114); details: higher = more signal;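 note: probe is biotin-labelled aShh protein from a stem cell growth factor screen; measures binding of labelled protein to compounds printed on the slide; score merges feature fluorescence at 667 nm with signal-to-noise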
[18] = small-molecule microarray binders of probe aNog, primary screen, biochemical, biotinylated probe, 635/667 nm fluorescence (AID 1115); details: higher = more signal;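 note: probe is biotinylated aNog protein used at 0.15 µg/mL for 1 h at 4 C; z-score combines 667 nm fluorescence of each spot with its signal to noise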
[19] = target: Torsin-1A-interacting protein 1 (Homo sapiens) (UniProt Q5JTV8); assay: LAP1 binders from COS7 cell lysate, primary screen, small-molecule microarray, 635/667 nm fluorescence (AID 1116); details: COS7-hLAP1 lysate binding, 635 nm fluorescence, higher = more signal
[20] = target: Alpha-bungarotoxin (Bungarus multicinctus) (UniProt P60615); assay: alpha-bungarotoxin binders on microarray, profiling panel, artefact control for SMM control protein annotation, biochemical, small-molecule microarray, Alexa647 label, 635/667 nm fluorescence (AID 1117); details: alpha-BTX-A647 binding fluorescence, higher = more signal
Sequence of Alpha-bungarotoxin (Bungarus multicinctus) (P60615 whole entry, looked up): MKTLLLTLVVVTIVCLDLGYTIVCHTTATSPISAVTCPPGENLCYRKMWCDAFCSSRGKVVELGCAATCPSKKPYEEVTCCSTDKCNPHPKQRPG

Sequence of Follistatin-related protein 3 (Homo sapiens) (O95633 whole entry, looked up): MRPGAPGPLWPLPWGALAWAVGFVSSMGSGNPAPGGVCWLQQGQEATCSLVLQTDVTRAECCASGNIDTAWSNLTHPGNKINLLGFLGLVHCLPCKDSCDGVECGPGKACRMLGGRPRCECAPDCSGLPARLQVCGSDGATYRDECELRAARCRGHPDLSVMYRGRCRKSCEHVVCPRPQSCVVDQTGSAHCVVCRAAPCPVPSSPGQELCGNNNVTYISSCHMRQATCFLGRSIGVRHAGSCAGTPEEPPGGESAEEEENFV
Sequence of Left-right determination factor 2 (Homo sapiens) (O00292 whole entry, looked up): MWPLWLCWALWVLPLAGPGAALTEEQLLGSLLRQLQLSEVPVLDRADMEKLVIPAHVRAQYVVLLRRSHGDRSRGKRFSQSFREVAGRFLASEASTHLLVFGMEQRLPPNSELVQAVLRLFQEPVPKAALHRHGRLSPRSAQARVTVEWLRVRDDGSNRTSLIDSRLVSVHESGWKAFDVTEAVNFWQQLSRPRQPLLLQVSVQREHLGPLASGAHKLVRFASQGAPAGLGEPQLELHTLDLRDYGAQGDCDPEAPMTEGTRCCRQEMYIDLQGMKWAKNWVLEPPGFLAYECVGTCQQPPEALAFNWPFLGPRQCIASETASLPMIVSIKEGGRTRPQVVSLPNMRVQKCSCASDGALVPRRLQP
Sequence of Dickkopf-related protein 1 (Homo sapiens) (O94907 whole entry, looked up): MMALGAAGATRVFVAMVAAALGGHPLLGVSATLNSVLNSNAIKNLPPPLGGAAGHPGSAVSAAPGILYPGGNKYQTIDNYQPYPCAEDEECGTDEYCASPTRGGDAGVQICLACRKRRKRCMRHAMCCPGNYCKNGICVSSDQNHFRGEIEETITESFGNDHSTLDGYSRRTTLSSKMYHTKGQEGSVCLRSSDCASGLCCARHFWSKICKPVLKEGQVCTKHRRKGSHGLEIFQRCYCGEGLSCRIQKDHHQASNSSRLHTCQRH
Sequence of Epidermal growth factor receptor (Homo sapiens) (P00533 whole entry, looked up): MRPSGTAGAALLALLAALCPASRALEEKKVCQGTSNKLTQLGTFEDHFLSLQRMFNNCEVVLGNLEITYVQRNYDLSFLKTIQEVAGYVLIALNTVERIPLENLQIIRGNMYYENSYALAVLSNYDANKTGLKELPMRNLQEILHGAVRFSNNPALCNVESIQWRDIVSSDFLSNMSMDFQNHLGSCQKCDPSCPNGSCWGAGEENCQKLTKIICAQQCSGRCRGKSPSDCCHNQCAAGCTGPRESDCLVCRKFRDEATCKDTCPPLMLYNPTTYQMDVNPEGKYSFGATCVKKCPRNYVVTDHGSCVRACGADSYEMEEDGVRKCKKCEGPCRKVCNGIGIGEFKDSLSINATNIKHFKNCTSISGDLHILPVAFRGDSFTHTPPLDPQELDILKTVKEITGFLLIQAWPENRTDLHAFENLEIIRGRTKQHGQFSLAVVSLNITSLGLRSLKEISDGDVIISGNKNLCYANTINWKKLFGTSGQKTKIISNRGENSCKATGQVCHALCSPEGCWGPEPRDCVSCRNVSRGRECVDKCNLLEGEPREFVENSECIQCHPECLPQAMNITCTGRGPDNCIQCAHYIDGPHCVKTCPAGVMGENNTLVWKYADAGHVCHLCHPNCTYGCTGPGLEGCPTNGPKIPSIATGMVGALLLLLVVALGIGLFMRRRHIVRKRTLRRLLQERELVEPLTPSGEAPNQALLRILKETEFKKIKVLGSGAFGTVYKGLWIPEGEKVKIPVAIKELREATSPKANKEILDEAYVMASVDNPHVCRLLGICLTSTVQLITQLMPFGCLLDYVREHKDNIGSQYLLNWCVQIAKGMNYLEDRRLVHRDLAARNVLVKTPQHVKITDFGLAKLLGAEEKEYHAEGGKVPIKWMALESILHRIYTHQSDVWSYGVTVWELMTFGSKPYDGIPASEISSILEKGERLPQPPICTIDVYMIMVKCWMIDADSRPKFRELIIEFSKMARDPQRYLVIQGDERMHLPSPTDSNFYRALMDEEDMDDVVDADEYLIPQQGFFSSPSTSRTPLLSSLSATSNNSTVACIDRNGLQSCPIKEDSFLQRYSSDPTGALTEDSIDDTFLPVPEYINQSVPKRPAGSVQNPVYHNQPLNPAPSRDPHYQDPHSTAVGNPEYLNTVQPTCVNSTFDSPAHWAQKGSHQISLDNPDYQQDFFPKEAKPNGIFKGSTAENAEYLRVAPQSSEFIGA
Sequence of Fibroblast growth factor 10 (Homo sapiens) (O15520 whole entry, looked up): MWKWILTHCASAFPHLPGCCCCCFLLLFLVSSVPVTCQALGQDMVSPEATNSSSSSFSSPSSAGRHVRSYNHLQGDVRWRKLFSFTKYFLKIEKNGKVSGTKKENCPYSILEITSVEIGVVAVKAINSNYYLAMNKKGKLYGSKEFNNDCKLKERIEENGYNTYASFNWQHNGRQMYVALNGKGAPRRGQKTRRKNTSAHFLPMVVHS
Sequence of Torsin-1A-interacting protein 1 (Homo sapiens) (Q5JTV8 whole entry, looked up): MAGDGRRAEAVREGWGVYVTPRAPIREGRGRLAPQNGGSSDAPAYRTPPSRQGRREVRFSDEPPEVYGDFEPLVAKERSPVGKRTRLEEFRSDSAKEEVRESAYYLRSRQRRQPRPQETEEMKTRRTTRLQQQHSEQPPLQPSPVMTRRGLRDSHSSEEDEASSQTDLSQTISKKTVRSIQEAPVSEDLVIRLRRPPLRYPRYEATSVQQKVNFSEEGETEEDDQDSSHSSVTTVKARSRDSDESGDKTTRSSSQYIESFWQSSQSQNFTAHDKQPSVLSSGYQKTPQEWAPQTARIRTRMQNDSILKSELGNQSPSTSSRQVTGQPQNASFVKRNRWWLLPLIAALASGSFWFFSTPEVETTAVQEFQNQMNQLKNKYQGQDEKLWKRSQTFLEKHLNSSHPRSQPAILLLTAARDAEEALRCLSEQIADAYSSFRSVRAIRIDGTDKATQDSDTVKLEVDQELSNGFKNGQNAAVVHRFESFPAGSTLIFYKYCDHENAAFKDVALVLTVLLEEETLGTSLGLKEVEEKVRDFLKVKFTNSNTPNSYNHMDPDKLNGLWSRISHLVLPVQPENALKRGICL

SMILES | composite z-score [1] | composite z-score [2] | composite z-score [3] | z-score [4] | composite z-score [5] | composite z-score [6] | composite z-score [7] | composite z-score [8] | composite z-score [9] | composite z-score [10] | composite z-score [11] | z-score [12] | composite z-score [13] | composite z-score [14] | composite z-score [15] | composite z-score [16] | composite z-score [17] | composite z-score [18] | composite z-score [19] | composite z-score [20]
CCOC(=O)C1=C[C@@H](c2ccccc2)N(S(=O)(=O)c2ccc(C)cc2)[C@H]1c1ccc(F)cc1 | 0.873 | 0.362 | 0.573 | -0.162 (inactive) | 0.635 | 1.29 | 0.158 | 1.04 | 0.675 | 0.589 | 0.431 | -1.97 | 0.446 | 0.37 | 0.342 | -0.0718 | 0.0929 | 0.862 | 0.904 | 1.27
COCCCNC(=O)[C@@]1(Sc2ccc(C)cc2)CC(=O)N(Cc2cc(C(F)(F)F)cc(C(F)(F)F)c2)[C@@H]1c1ccc(CO)cc1I | 1.84 | 0.46 | 1.19 | -1.26 (inactive) | -0.511 | -1.14 | -1.34 | -1.58 | -1.79 | 0.142 | -0.975 | -1.22 | -1.28 | -0.0999 | 1.14 | -0.147 | 0.267 | 0.942 | 0.339 | -0.489
CN(C)CCCC[C@@H]1NC(=O)[C@@H]2C[C@H](C(=O)O)[C@H](c3ccc(O)cc3)N2C1=O | 0.902 | -0.005 | -0.222 | -2.22 (inactive) | 0.857 | 1.21 | 0.737 | 0.928 | 1.68 | 0.293 | 0.668 | 0.883 | 1.15 | -0.0922 | -0.0146 | 0.0078 | -0.138 | 0.69 | 0.485 | 1.2
COc1cccc([C@H]2N[C@H](C(=O)O)CC[C@@H]2C)c1 | -0.406 | -0.251 | -0.136 | -1.94 (inactive) | -0.401 | 0.0602 | 0.194 | 0.0151 | 0.0655 | 0.282 | 0.0991 | 0.53 | 0.0589 | 0.0938 | 0.334 | -0.131 | -0.458 | -0.339 | 0.0026 | 0.396
COC(=O)[C@@]1(Cc2ccc(OC)cc2)[C@H]2c3cc(C(=O)N(C)C)n(Cc4ccc(C)c(F)c4F)c3C[C@H]2CN1C(=O)c1ccccc1 | 0.274 | 0.627 | 0.993 | -1.25 (inactive) | 0.0253 | -0.109 | -0.902 | 0.0502 | -1.11 | 0.781 | 0.723 | -1.35 | -0.841 | 1.52 | 1.21 | 0.148 | 0.575 | 1.09 | 0.232 | 0.644
COC(=O)[C@@]1(Cc2ccccc2CN=[N+]=[N-])N=C(c2ccc(OCCCO)cc2)O[C@H]1c1ccccc1N=[N+]=[N-] | 1.31 | 0.244 | 0.973 | -0.298 (inactive) | 0.752 | -0.381 | -0.0185 | -0.0661 | -0.608 | 0.948 | 1.02 | -1.53 | -0.453 | 0.173 | -0.17 | -0.129 | -0.203 | 2.32 | 0.0753 | 0.45
CO[C@H]1O[C@H](CO)[C@@H](OC(=O)Nc2ccc3c(c2)OCO3)[C@H](OC(=O)Nc2ccccc2)[C@@H]1OC(=O)Nc1ccccc1 | 0.966 | 0.0085 | 0.0249 | -0.788 (inactive) | 1.46 | 1.16 | -0.228 | 0.479 | -0.0463 | -0.0204 | 1.45 | -1.69 | -0.0553 | 1.01 | -0.677 | 0.129 | 0.0796 | 0.953 | 0.949 | 0.902
COC(=O)C(CC#Cc1ccc2c(c1)[C@]1(C(=O)N2)[C@H](C(=O)N2CCCCCCC2)[C@H]2C(=O)O[C@H](c3ccccc3)[C@H](c3ccccc3)N2[C@@H]1c1ccc(O)cc1)C(=O)OC | 0.465 | -0.2 | 0.269 | -0.751 (inactive) | -1.05 | -1.63 | -0.887 | -0.635 | -0.785 | 0.16 | -1.26 | -0.789 | -0.537 | -0.433 | -0.236 | -0.125 | -0.0769 | -0.411 | -0.723 | -0.715
COC(=O)[C@@]1(Cc2ccccc2N=[N+]=[N-])N=C(c2ccc(OCCCO)cc2)O[C@H]1c1ccccc1CN=[N+]=[N-] | 1.16 | 0.733 | 0.771 | 1.07 (inactive) | 0.468 | 0.393 | -0.34 | -0.0014 | -0.304 | 1.13 | 0.403 | -3.35 | -0.417 | 0.559 | 0.0128 | -0.0758 | -0.136 | 1.01 | 0.889 | 1.28
C#C[C@H](O[Si](C#Cc1ccccc1)(C(C)C)C(C)C)c1ccccc1 | 2.08 | -0.156 | 0.104 | -0.647 (inactive) | 0.0189 | -0.75 | -0.765 | -0.643 | -0.854 | 0.0677 | -0.285 | -0.733 | -0.962 | -0.226 | 0.418 | -0.162 | -0.154 | -0.333 | -0.246 | 0.821
[N-]=[N+]=NCc1ccccc1[C@H]1OC(c2ccc(OCCCO)cc2)=N[C@@]1(Cc1ccccc1N=[N+]=[N-])C(=O)NCc1ccccc1 | 1.01 | 1.09 | 1.1 | 0.672 (inactive) | 1.03 | 1.04 | -0.296 | 0.62 | -0.193 | 1.13 | 0.716 | -2.02 | -0.334 | 1.54 | 0.642 | 0.239 | 0.407 | 0.57 | 0.447 | 1.71
